Results reported in paper PMC6792352, “Limited Chemical Structural Diversity Found to Modulate Thyroid Hormone Receptor in the Tox21 Chemical Library” (Environmental Health Perspectives, 2019).
Structures can show the parent of a compound that is named as a salt.

The compounds below were run on thyroid hormone receptor (endogenous TRα and TRβ). Conditions: read-out: Average AC50 (uM) GH3-TRE-Antag, antagonist mode, 1 nM T3, no GH3 cytotoxicity hit.
Parameters: species or system GH3-TRE-Luc (rat pituitary); GH3-TRE-Luc luciferase reporter, antagonist mode against 1 nM T3, loss of signal, qHTS

Structure (SMILES)	AC50
CC(=O)[C@@]1(O)CC[C@H]2[C@@H]3C=C(Cl)C4=CC(=O)CC[C@]4(C)[C@H]3CC[C@@]21C [Chlormadinone]	30.7 µM
CC(CN1CC(=O)NC(=O)C1)N1CC(=O)NC(=O)C1 (stereo not shown) [ICRF-159]	33.9 µM
Oc1c(Cl)ccc(Cl)c1Cl [2,3,6-Trichlorophenol]	> 90 µM
COC1=CC(=O)O[C@@H](/C=C/c2ccc3c(c2)OCO3)C1 [Methysticin]	0.0476 µM
NC(=O)N(O)[C@@H]1COc2cc(OCc3ccccc3)ccc21 [SB202235]	85 µM
CC(C)OC(=O)OCOP(=O)(CO[C@H](C)Cn1cnc2c(N)ncnc21)OCOC(=O)OC(C)C [Tenofovir disoproxil fumarate]	24.9 µM
CO[C@@H]1[C@H](OC(=O)NC(=O)CCl)CC[C@]2(CO2)[C@H]1[C@@]1(C)O[C@@H]1CC=C(C)C [o-(Chloroacetylcarbamoyl)fumagillol]	4.57 µM
CC1(C)C(/C=C(\Cl)C(F)(F)F)C1C(=O)OC(C#N)c1cccc(Oc2ccccc2)c1 (stereo not drawn) [alpha-Cyhalothrin]	26.1 µM
c1ccc2c(c1)CCc1ccccc1N2 [10,11-Dihydro-5H-dibenz[b,f]azepine]	40.6 µM
CCN(CC)c1ccc(C(=O)c2ccccc2C(=O)O)c(O)c1 [2-[4-(Diethylamino)-2-hydroxybenzoyl]benzoic acid]	43.7 µM
O=C1OC2(c3ccc(O)cc3Oc3cc(O)ccc32)c2ccccc21 [Fluorescein]	> 50 µM
CCCCCCCCCCCCCC(=O)O [Tetradecanoic acid]	52.3 µM
CN1C(=O)[C@@H](NC(=O)c2cc3ccccc3[nH]2)N=C(c2ccccc2)c2ccccc21 [Devazepide]	6.13 µM
CN1CCCN=C1COC(=O)C(O)(c1ccccc1)C1CCCCC1 (stereo not shown) [Oxyphencyclimine hydrochloride]	43.3 µM
Cc1ccccc1C(=O)Nc1ccc(C(=O)N2CCCC(O)c3cc(Cl)ccc32)c(C)c1 (stereo not shown) [Tolvaptan]	21.9 µM
ClC1C(Cl)C(Cl)C(Cl)C(Cl)C1Cl (stereo not drawn) [alpha-1,2,3,4,5,6-Hexachlorocyclohexane]	26.5 µM
CC(=O)O[C@]1(C(C)=O)CC[C@H]2[C@@H]3C[C@H](C)C4=CC(=O)CC[C@]4(C)[C@H]3CC[C@@]21C [Medroxyprogesterone acetate]	28 µM
COc1ccc(C(=O)c2ccccc2O)c(O)c1 [2,2'-Dihydroxy-4-methoxybenzophenone]	> 20 µM
Sc1ccccc1 [Benzenethiol]	44.5 µM
O=C1c2ccccc2-c2n[nH]c3cccc1c23 [SP600125]	11.6 µM

Structure (SMILES)	AC50
Nc1nc(N)c2nc(-c3ccccc3)c(N)nc2n1 [Triamterene]	39.2 µM
Nc1cc(S(=O)(=O)O)cc2cc(S(=O)(=O)O)cc(O)c12 [Monosodium 8-amino-1-naphthol-3,6-disulfonate monohydrate]	52.6 µM
CCC(C)(CC)c1cc(NC(=O)c2c(OC)cccc2OC)on1 [Isoxaben]	> 90 µM
CCO/N=C(\CC)C1=C(O)CC(c2c(C)cc(C)cc2C)CC1=O (stereo not shown) [Tralkoxydim]	> 90 µM
C#C[C@]1(O)CC[C@H]2[C@@H]3CCc4cc(O)ccc4[C@H]3CC[C@@]21C [17alpha-Ethinylestradiol]	16.2 µM
CC(C)Cc1ccc(C(C)C(=O)O)cc1 (stereo not shown) [Ibuprofen]	> 50 µM
CCCC(=O)O[C@]1(C(=O)CCl)[C@@H](C)C[C@H]2[C@@H]3CCC4=CC(=O)C=C[C@]4(C)[C@@]3(F)C(=O)C[C@@]21C [Clobetasone butyrate]	32.9 µM
CC[C@H](C)C(=O)O[C@H]1CCC=C2C=C[C@H](C)[C@H](CC[C@@H]3C[C@@H](O)CC(=O)O3)[C@H]21 [Mevastatin]	30.9 µM
CC1(C)CC/C(=C\c2ccc(Cl)cc2)C1(O)Cn1cncn1 (stereo not shown) [Triticonazole]	> 90 µM
CSc1ccc(/C=C2/C(C)=C(CC(=O)O)c3cc(F)ccc32)cc1 [Sulindac sulfide]	24 µM
CN1CCN2c3ncccc3Cc3ccccc3C2C1 (stereo not shown) [Mirtazapine]	15.4 µM
CC(C)c1cccc(C(C)C)c1N1C(=O)c2ccc(O)cc2C1=O [5HPP-33]	5.01 µM
O=C(c1ccccc1)c1cc(Cl)ccc1O [(5-Chloro-2-hydroxyphenyl)phenylmethanone]	84.3 µM
C[C@]12CC[C@@H]3c4ccc(O)cc4CC[C@H]3[C@@H]1CC[C@@H]2O [17beta-Estradiol]	31.7 µM
Oc1c(I)cc(I)c2cccnc12 [Iodoquinol]	11.5 µM
C=CC(=O)OCCOc1ccccc1 [2-Phenoxyethyl acrylate]	47.8 µM
CCO[Si](CC(C)C)(OCC)OCC [Triethoxy(2-methylpropyl)silane]	66.1 µM
Oc1ccccc1Cc1ccccc1O [2,2'-Bisphenol F]	> 90 µM
COCC(C)N(C(=O)CCl)c1c(C)csc1C (stereo not shown) [Dimethenamid]	> 50 µM
C=CCOC(=O)/C=C\C(=O)OCC=C [Diprop-2-en-1-yl (2Z)-but-2-enedioate]	79.2 µM
